Reference: PubChem BioAssay (Tox21)
“And” between values parts separate entries of the source, which are not always exact repeats. Identical values can stand only once. Records with an inconclusive call do not appear. Where a structure was tested more than once in an assay, its records may differ in their call. The source made the active and inactive calls. Calls come from the whole dose curve; as a rule, active = well fitted curve in the direction sought with a large enough effect in the repeat runs; inconclusive = weak or mixed curves; inactive = no such curve, though single readings can be large; an effect the other way counts as inactive or inconclusive.

Legend:
[1] = A CellTox Green Cytotoxicity Assay to monitor cytotoxicity in HEK293 cells - 40 hour (AID 1224871); note: nearly all actives have a fitted effect of over 45% in size; note: potency is the fitted concentration of half-maximal effect
How it was run: (§1)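 Read-out: fluorescence of a cell-impermeant cyanine dye staining DNA of dead cells, proportional to cytotoxicity. HEK293, 600 cells/well with reagent, compound (23 nL DMSO) added after 5 h; reads at 0, 8, 16, 24, 32, 40 h.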

[2] = qHTS RealTime-Glo MT Cell Viability Assay in HEK293 cells - 16 hour (AID 1224872); note: nearly all actives have a fitted effect of over 50% in size; note: potency is the fitted concentration of half-maximal effect
How it was run: (§2)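 Reads taken at 0, 8, 16, 24, 32 and 40 h from the same wells. HEK293 cells (600/well) carried RealTime-Glo reagents from seeding, with compound added after a 5 h settle at 37 C.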

[3] = qHTS RealTime-Glo MT Cell Viability Assay in HepG2 cells - 8 hour (AID 1224873); note: nearly all actives have a fitted effect of over 55% in size; note: potency is the fitted concentration of half-maximal effect
How it was run: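 Real-time viability: cells seeded at 600 per well together with NanoLuc and cell-permeant prosubstrate, compounds added after 5 h incubation. Luminescence tracked at 0, 8, 16, 24, 32 and 40 h of exposure.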

[4] = qHTS RealTime-Glo MT Cell Viability Assay in HEK293 cells - 40 hour (AID 1224874); conditions: RealTime-Glo luminescence; max response: stronger effect = lower value; note: nearly all actives have a fitted effect of over 50% in size
How it was run: (§3)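 Luminescence readout at each listed time point; HEK293, 600 cells/well, RealTime-Glo MT reagent added with cells; compounds pinned (23 nL in DMSO) after 5 h at 37 C; continuous culture at 37 C.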

[5] = A CellTox Green Cytotoxicity Assay to monitor cytotoxicity in HEK293 cells - 24 hour (AID 1224875); note: nearly all actives have a fitted effect of over 45% in size; note: potency is the fitted concentration of half-maximal effect
How it was run: as §1

[6] = A CellTox Green Cytotoxicity Assay to monitor cytotoxicity in HepG2 cells - 16 hour (AID 1224876); note: nearly all actives have a fitted effect of over 45% in size; note: potency is the fitted concentration of half-maximal effect
How it was run: (§4)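 HepG2, 600 cells/well premixed w/ CellTox Green; 5 h settle, 37 C/5% CO2; pintool cpd add (DMSO); 37 C, 40 h; fluorescence read at 0, 8, 16, 24, 32, 40 h.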

[7] = qHTS RealTime-Glo MT Cell Viability Assay in HepG2 cells - 32 hour (AID 1224877); note: nearly all actives have a fitted effect of over 55% in size; note: potency is the fitted concentration of half-maximal effect
How it was run: (§5)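 HepG2 suspension premixed with RealTime-Glo reagents is plated at 600 cells per well and left 5 h at 37 C/5% CO2. Compounds in DMSO then go in, and bioluminescence reflecting viable cell number is recorded over 40 h.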

[8] = A CellTox Green Cytotoxicity Assay to monitor cytotoxicity in HepG2 cells - 24 hour (AID 1224878); note: nearly all actives have a fitted effect of over 45% in size; note: potency is the fitted concentration of half-maximal effect
How it was run: as §4

[9] = A CellTox Green Cytotoxicity Assay to monitor cytotoxicity in HepG2 cells - 40 hour (AID 1224879); note: nearly all actives have a fitted effect of over 40% in size; note: potency is the fitted concentration of half-maximal effect
How it was run: as §4

[10] = qHTS RealTime-Glo MT Cell Viability Assay in HEK293 cells - 0 hour (AID 1224880)
How it was run: as §3

[11] = A CellTox Green Cytotoxicity Assay to monitor cytotoxicity in HEK293 cells - 32 hour (AID 1224881); note: nearly all actives have a fitted effect of over 40% in size; note: potency is the fitted concentration of half-maximal effect
How it was run: as §1

[12] = A CellTox Green Cytotoxicity Assay to monitor cytotoxicity in HepG2 cells - 0 hour (AID 1224882); note: nearly all actives have a fitted effect of over 35% in size
How it was run: as §4

[13] = A CellTox Green Cytotoxicity Assay to monitor cytotoxicity in HepG2 cells - 32 hour (AID 1224883); note: nearly all actives have a fitted effect of over 50% in size; note: potency is the fitted concentration of half-maximal effect
How it was run: as §4

[14] = A CellTox Green Cytotoxicity Assay to monitor cytotoxicity in HEK293 cells - 8 hour (AID 1224884); note: nearly all actives have a fitted effect of over 35% in size; note: potency is the fitted concentration of half-maximal effect
How it was run: as §1

[15] = qHTS RealTime-Glo MT Cell Viability Assay in HepG2 cells - 16 hour (AID 1224885); note: nearly all actives have a fitted effect of over 50% in size; note: potency is the fitted concentration of half-maximal effect
How it was run: as §5

[16] = qHTS RealTime-Glo MT Cell Viability Assay in HEK293 cells - 24 hour (AID 1224886)
How it was run: as §2

[17] = qHTS RealTime-Glo MT Cell Viability Assay in HEK293 cells - 8 hour (AID 1224887); note: nearly all actives have a fitted effect of over 50% in size; note: potency is the fitted concentration of half-maximal effect
How it was run: as §3

[18] = A CellTox Green Cytotoxicity Assay to monitor cytotoxicity in HEK293 cells - 16 hour (AID 1224888); note: nearly all actives have a fitted effect of over 35% in size; note: potency is the fitted concentration of half-maximal effect
How it was run: as §1

[19] = qHTS RealTime-Glo MT Cell Viability Assay in HepG2 cells - 0 hour (AID 1224889); note: nearly all actives have a fitted effect of over 50% in size
How it was run: as §5

[20] = A CellTox Green Cytotoxicity Assay to monitor cytotoxicity in HepG2 cells - 8 hour (AID 1224890); note: nearly all actives have a fitted effect of over 45% in size; note: potency is the fitted concentration of half-maximal effect
How it was run: as §4
% is set by controls: 0 for no effect and ±100 for the full control effect.

CC[N+]1(C)CCCC(OC(=O)C(O)(c2ccccc2)c2ccccc2)C1 (centres undefined)
inactive: Potency [1] | Potency [2] | Potency [3] | max response [4] 1.3% | Potency [5] | Potency [6] | Potency [7] | Potency [8] | Potency [9] | outcome [10] | Potency [11] | Potency [12] | Potency [13] | Potency [14] | Potency [15] | Potency [16] | Potency [17] | Potency [18] | outcome [19] | Potency [20]

CCC1(CCC(C)C)C(=O)NC(=O)NC1=O
inactive: Potency [1] | Potency [2] | Potency [3] | max response [4] -4.01% | Potency [5] | Potency [6] | Potency [7] | Potency [8] | Potency [9] | outcome [10] | Potency [11] | Potency [12] | Potency [13] | Potency [14] | Potency [15] | Potency [16] | Potency [17] | Potency [18] | outcome [19]

CC1(C)[C@H](C(=O)O[C@H](C#N)c2cccc(Oc3ccccc3)c2)[C@@H]1C=C(Br)Br
inactive: Potency [1] | Potency [2] | Potency [3] | max response [4] -8.94% and -16.3% | Potency [5] | Potency [6] | Potency [7] | Potency [8] | Potency [9] | outcome [10] | Potency [11] | Potency [12] | Potency [13] | Potency [14] | Potency [15] | Potency [16] | Potency [18] | outcome [19] | Potency [20]

CCc1cnc(C2=NC(C)(C(C)C)C(=O)N2)c(C(=O)O)c1 (centres undefined)
inactive: Potency [1] | Potency [2] | Potency [3] | max response [4] 1.73% and 22.4% | Potency [5] | Potency [6] | Potency [7] | Potency [8] | Potency [9] | outcome [10] | Potency [11] | Potency [12] | Potency [13] | Potency [14] | Potency [15] | Potency [16] | Potency [17] | Potency [18] | Potency [20]

NC(=S)c1c(Cl)cccc1Cl
inactive: Potency [1] | Potency [2] | Potency [3] | max response [4] -2.31% | Potency [5] | Potency [6] | Potency [7] | Potency [8] | Potency [9] | outcome [10] | Potency [11] | Potency [12] | Potency [13] | Potency [14] | Potency [15] | Potency [16] | Potency [17] | Potency [18] | Potency [20]

CCN(C(C)=O)c1cccc(-c2ccnc3c(C#N)cnn23)c1
inactive: Potency [1] | Potency [2] | Potency [3] | max response [4] -13.6% | Potency [5] | Potency [6] | Potency [7] | Potency [8] | Potency [9] | outcome [10] | Potency [11] | Potency [12] | Potency [13] | Potency [14] | Potency [15] | Potency [16] | Potency [18] | outcome [19] | Potency [20]

CCOP(=S)(OCC)Oc1ccc(S(C)=O)cc1 (centres undefined)
inactive: Potency [1] | Potency [2] | Potency [3] | max response [4] 6.56% | Potency [5] | Potency [6] | Potency [7] | Potency [8] | Potency [9] | outcome [10] | Potency [11] | Potency [12] | Potency [13] | Potency [14] | Potency [15] | Potency [16] | Potency [18] | Potency [20]

CC(C)(C)CC(C)(C)c1ccc(O)cc1
active: Potency [1] 30.9 µM and 21.3 µM | Potency [2] 12.3 µM | Potency [3] 21.9 µM | Potency [5] 13.8 µM and 21.3 µM | Potency [6] 27.5 µM and 10.7 µM | Potency [8] 19.5 µM and 13.4 µM | Potency [9] 17.4 µM and 15.1 µM | Potency [11] 12.3 µM and 19 µM | Potency [13] 27.5 µM and 15.1 µM | Potency [14] 15.5 µM and 12 µM | Potency [15] 34.7 µM | Potency [17] 34.7 µM | Potency [18] 21.9 µM and 21.3 µM | Potency [20] 17.4 µM and 10.7 µM
43.6 µM (active) and inactive: Potency [7]
inactive: max response [4] -17% | outcome [10] | Potency [12] | outcome [19]

C#CC(O)(C=CCl)CC (centres undefined)
inactive: Potency [1] | Potency [2] | Potency [3] | max response [4] 10.1% | Potency [5] | Potency [6] | Potency [7] | Potency [8] | Potency [9] | outcome [10] | Potency [11] | Potency [12] | Potency [13] | Potency [14] | Potency [15] | Potency [16] | Potency [17] | Potency [18] | Potency [20]

CC(=O)NNc1ccccc1
inactive: Potency [1] | Potency [2] | Potency [3] | max response [4] 2.64% | Potency [5] | Potency [6] | Potency [7] | Potency [8] | Potency [9] | outcome [10] | Potency [11] | Potency [12] | Potency [13] | Potency [14] | Potency [15] | Potency [16] | Potency [17] | Potency [18] | outcome [19] | Potency [20]

CCC1CCC(=O)O1 (centres undefined)
inactive: Potency [1] | Potency [2] | Potency [3] | max response [4] 8.21% | Potency [5] | Potency [6] | Potency [7] | Potency [8] | Potency [9] | outcome [10] | Potency [11] | Potency [12] | Potency [13] | Potency [14] | Potency [15] | Potency [16] | Potency [17] | Potency [18] | Potency [20]

CC(C)OC(=O)Cc1ccccc1
inactive: Potency [1] | Potency [2] | Potency [3] | max response [4] 5.49% | Potency [5] | Potency [6] | Potency [7] | Potency [8] | Potency [9] | outcome [10] | Potency [11] | Potency [12] | Potency [13] | Potency [14] | Potency [15] | Potency [17] | Potency [18] | outcome [19] | Potency [20]

CC(C)c1ccc(OP(=O)(Oc2ccc(C(C)C)cc2)Oc2ccc(C(C)C)cc2)cc1
inactive: Potency [1] | Potency [2] | Potency [3] | max response [4] -29.6% | Potency [5] | Potency [6] | Potency [7] | Potency [8] | Potency [9] | outcome [10] | Potency [11] | Potency [12] | Potency [13] | Potency [14] | Potency [15] | Potency [16] | Potency [17] | Potency [18] | outcome [19] | Potency [20]
